Screening data deposited in PubChem by National Center for Advancing Translational Sciences (NCATS).
Pf growth 96h: Primary qHTS for delayed death inhibitors of the malarial parasite plastid, 96 hour incubation; 320,000 compounds, 6.9% hits; P. falciparum luciferase reporter growth, 96 h; Potency, µM (series often up to 28.7 µM), inactives show at the top dose activity change, negative = inhibition, usual class: inhibitors; note: potency is the fitted concentration of half-maximal effect
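Two parasite generations (96 h, 37 C, 5% CO2) of compound exposure in infected erythrocytes (0.05% parasitemia, 2% hematocrit). Luciferase-reporter P. falciparum; decreased luminescence indicates inhibited growth, aimed at apicoplast-acting delayed death.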
HCV inh: qHTS Assay for Inhibitors of Hepatitis C Virus (HCV) | Huh7.5.1 HCVcc-Cre infection, luciferase reporter, 44 h | Potency, µM (titrated, usually from 41.8 µM), for inactives: top-dose activity change, negative = inhibition, usual class: inhibitors | 340,000 compounds, 3.4% hits; note: potency is the fitted concentration of half-maximal effect
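Luciferase read-out (15 sec integration) after a 15 min room-temperature substrate step quantifies HCVcc-Cre infection. Cells, 1,000 per well, had compound added 4 h post-plating, then virus at ~0.5 moi, and were cultured 44 h.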
LASV entry inh: qHTS for Inhibitors of binding or entry into cells for Lassa Virus; Lassa virus pseudotype entry inhibition, cell reporter; Potency, µM (highest dose often 37.9 µM), inactives show top-dose activity change, negative = inhibition, hits mostly inhibitors; 300,000 compounds, 1.2% hits; AID 540256, 2011; calls by dose curve; tested in HEK293 cells; note: potency is the fitted concentration of half-maximal effect; nearly all actives have a fitted effect of over 50% in size
HCMV antiviral: qHTS Assay for inhibitors of the human cytomegalovirus (HCMV); activity change, negative = inhibition, % at 57.5 µM; AID 1259415, 2018; 410,000 compounds, 4.5% hits; HFF cells, HCMV-luciferase reporter, 72 h; stronger effect = lower value; in the data active = activity change below about -60%; inconclusive = no clear call, values can overlap the other calls; inactive = above about -39%
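Two-dose cell screen: HFF monolayers treated with compounds and infected with luciferase-expressing HCMV at 1 PFU/cell, 72 h at 37C, then lysed for luciferase measurement.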
Pf growth 48h: Primary qHTS for delayed death inhibitors of the malarial parasite plastid, 48 hour incubation | Potency, µM (series often up to 28.7 µM), for the others: top-dose activity change, negative = inhibition, usual class: inhibitors | P. falciparum luciferase growth in erythrocytes, 48 h | 310,000 compounds, 5.9% hits; note: potency is the fitted concentration of half-maximal effect
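Luciferase-expressing parasites in RBCs, 2% Hct / 0.1% parasitemia final; RPMI 1640 + 0.5% Albumax; 37 C, 5% CO2, one generation; luminescence read-out, lower signal = inhibition.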
MARV entry inh: qHTS for inhibitors of binding or entry into cells for Marburg Virus; 300,000 compounds, 1.8% hits; AID 540276, 2011; Marburg virus pseudotyped entry inhibition, cell reporter; Potency, µM (highest dose often 37.8 µM), inactives show at the top dose activity change, negative = inhibition, usual class: inhibitors; calls by dose curve; tested in HEK293 cells; note: potency is the fitted concentration of half-maximal effect
* = called active by the depositor; ? = inconclusive; · = not tested or not shown; [ ] = dose if it differs, or a comment. In the library only some 14% were active in any assay of this set; here they are far more common. Unless noted, calls come from the whole dose curve; as a rule, active = well fitted inhibition curve with a large enough effect; inconclusive = small, poorly fitted or top-dose-only effect, or another doubt; inactive = no such curve, though single readings can be large or run the other way. % is set by controls: 0 for no effect and ±100 for the full control effect.

SMILES	Pf growth 96h	HCV inh	LASV entry inh	HCMV antiviral	Pf growth 48h	MARV entry inh
CCN(CC)CCNC(=O)c1ccc(NC(=O)c2cccc(S(=O)(=O)Nc3ccc(C)cc3)c2)cc1	1.2µM*	-5%	·	-28	0.37µM*	·
Cc1cc(C)cc(N(CCC(=O)O)S(=O)(=O)c2ccc(Cl)cc2)c1	-18%	3%	7%	-69*	5%	-5%
CN(C)Cc1ccccc1CNC(=O)c1cccc(S(=O)(=O)Nc2ccc3c(c2)OCO3)c1	·	·	·	-24	·	·
COC(=O)C1=C(C)NC(C)=C(C(=O)OCC(C)C)C1c1ccccc1[N+](=O)[O-] (stereo unspecified)	2.4µM*	25µM*	·	?	7.6µM*	·
CSc1cc(-c2ccccc2)n(C)c(=O)c1C#N	9%	10µM*	-9%[46.1 µM]	-66*	3%	4%[46.1 µM]
O=c1oc2ccc([N+](=O)[O-])cc2c(N2CCOCC2)c1[N+](=O)[O-]	391%	·	·	-9	-8%	·
O=C(Nc1ccc(CN2CCCCC2)cc1)c1sc2ccccc2c1Cl	?	11µM*	-13%	19	62%	?
COc1cccc2c1C(=O)C=C(C)C2=O	15µM*	?	11µM*	-33	?	11µM*
CCN(c1ccccc1)S(=O)(=O)c1ccc(Cl)c(C(=O)NCCc2ccc(OC)cc2)c1	?	-28%	?	-22	11%	?
CC1CCN(C(=O)c2ccc3c(c2)OCO3)CC1	13µM*	7%	·	9	0%	·
O=C(c1ccc(Cl)cc1)C1CCN(C(=O)c2ccc(F)cc2)CC1	13µM*	-24%	·	-35	-10%	·
CC1CC(C)CN(S(=O)(=O)c2ccc(C(=O)N3CCCC3)cc2)C1 (stereo unspecified)	-4%	15%	-15%	?	71%	13%
Cc1cc2ncn(C(=O)c3ccc4c(c3)OCO4)c2cc1C	2.9µM*	18%	0%	89	35%	14%[46.1 µM]
CCOC(=O)c1c(-c2ccccc2)oc2ccc(N(C(C)=O)S(=O)(=O)c3ccccc3)cc12	·	·	-8%[46.1 µM]	9	·	8%[46.1 µM]
CCCC1NC(=O)c2cccnc2-n2c1nc1ccc(C)cc1c2=O (stereo unspecified)	·	·	·	-5	·	·
COc1ccc(C(C(=O)NC(C)(C)C)n2c(COc3ccc(C)cc3)nc3ccccc32)cc1 (stereo unspecified)	·	·	·	-19	·	·
COc1cccc(NC(=O)Cn2nc(C)c3c(C)n(-c4ccccc4)nc3c2=O)c1	·	·	24%[46.1 µM]	?	·	·
O=C(Cc1ccccc1F)Nc1cccc(S(=O)(=O)N2CCCCC2)c1	·	·	·	-9	·	·
COC(=O)C1=C(c2ccccc2OCc2ccccc2)C[C@@H]2CC[C@H]1N2C(=O)NCc1ccccc1	4.1µM*	?	·	0	10µM*	0%
COc1ccccc1C(=O)N1CCN(C(=O)[C@H]2O[C@@H](n3ccc(=O)[nH]c3=O)[C@H](O)[C@@H]2O)CC1	·	·	·	5	·	·
CC(NC(=O)c1cc(S(=O)(=O)N2CCCC2)cn1C)c1ccccc1 (stereo unspecified)	7%	12%	·	20	0%	·
O=C1CS/C(=N/N=C/c2ccncc2)N1	15µM*	9%	-1%	7	?	-29%[14.2 µM]
CS(=O)(=O)c1ccc2nc(NC(=O)CN3CCC(Cc4ccccc4)CC3)sc2c1	33%	11%	15%[46.1 µM]	-85*	-1%	-3%[46.1 µM]
CC(NC(=O)C1CCN(S(=O)(=O)c2ccc(F)cc2)CC1)c1ccccc1 (stereo unspecified)	·	·	7%[46.1 µM]	-16	·	1%[46.1 µM]
CN(CCCNC(=O)CCC(=O)N1CCOc2ccc(Cl)cc21)Cc1ccccc1	15µM*	-24%	·	?	3%	·
SMILES	Pf growth 96h	HCV inh	LASV entry inh	HCMV antiviral	Pf growth 48h	MARV entry inh
CCN1CCN(c2ccc(S(=O)(=O)N3CCCCC3)cc2NC(=O)c2cccc(C)c2)CC1	?	-27%	23%	-7	12µM*	?
CC(=O)Nc1ccc(S(=O)(=O)N2CC3(C)CC2CC(C)(C)C3)cc1 (stereo unspecified)	2%	0%	?	?	-29%	?
CCc1ccccc1NC(=S)NCCSc1ccc(Cl)cc1	4.1µM*	-12%	?	-88*	?	?
CC1(C)Cc2c(c(N3CCOCC3)nc3snc(N)c23)CO1	-10%	?	-13%	-102*	-6%	-23%
CCOC(=O)CN1C(=O)C2(CC(C)=C[C@@H](C)O2)c2c(Br)cccc21 (stereo partly specified)	·	·	?	·	·	3%[14.2 µM]
Cc1ccc(CCNC(=O)CC2Oc3ccc(C)cc3NC2=O)cc1 (stereo unspecified)	-22%	0%	-7%	-2	7%	2%
COc1ccccc1NC(=O)/C(=C\c1cccnc1)NC(=O)c1ccc(C)cc1	10µM*	6%	1%[46.1 µM]	-39	-8%	-21%[46.1 µM]
CCCCCC[N+](C)(C)CCSSCC[N+](C)(C)CCCCCC	-1%	4%	·	5	-1%	·
Cc1[nH]c2ccc(C(=O)N3CCN(c4cccc(Cl)c4)CC3)cc2c1C	41%	15%	·	11	44%	·
O=C(COC(=O)c1cccc(O)c1)Nc1ccc(N2CCOCC2)cc1	?	3%	·	-3	3%	·
CCc1nnc(NC(=O)c2nc(SCc3ccccc3F)ncc2Cl)s1	·	·	10%[46.1 µM]	4	·	-5%[46.1 µM]
CN(C(=O)c1sc2nc(N3CCOCC3)c3c(c2c1N)CCCC3)c1ccccc1	5%	11µM*	3.5µM*	?	?	?
Cc1ccc2c(=O)cc(C(=O)Nc3cccc(Cl)c3C)oc2c1C	·	·	0%[46.1 µM]	39	·	24%[46.1 µM]
S=C(NCCN1CCOCC1)Nc1ccc(Cl)cc1Cl	?	19%	9%	-23	-1%	6%
Clc1ccc(C(Cn2ccnc2)OCc2csc3c(Cl)cccc23)c(Cl)c1 (stereo unspecified)	2.6µM*	13µM*	·	10	1µM*	·
CCOC(=O)c1c(CSc2ccccc2)n(C)c2cc(Br)c(OCC(O)CNC(CO)(CO)CO)cc12 (stereo unspecified)	13µM*	?	?	-63*	12µM*	?
